Rows were chosen to be rich in hits. Some 2.9% of all compounds tested hit in one or more screens of this group.
DAGLB inh: blocks human DAGLB lipase activity. HEK293T DAGLB membrane lysate, EnzChek fluorogenic substrate. inhibition, % at 5.17 µM. 340,000 tested, 0.059% active. AID 504411; in the data active = inhibition above about 34%;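 note: 0% = enzyme with vehicle and 100% = wells lacking enzyme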
Target sequence (Q8NCG7 whole entry, looked up): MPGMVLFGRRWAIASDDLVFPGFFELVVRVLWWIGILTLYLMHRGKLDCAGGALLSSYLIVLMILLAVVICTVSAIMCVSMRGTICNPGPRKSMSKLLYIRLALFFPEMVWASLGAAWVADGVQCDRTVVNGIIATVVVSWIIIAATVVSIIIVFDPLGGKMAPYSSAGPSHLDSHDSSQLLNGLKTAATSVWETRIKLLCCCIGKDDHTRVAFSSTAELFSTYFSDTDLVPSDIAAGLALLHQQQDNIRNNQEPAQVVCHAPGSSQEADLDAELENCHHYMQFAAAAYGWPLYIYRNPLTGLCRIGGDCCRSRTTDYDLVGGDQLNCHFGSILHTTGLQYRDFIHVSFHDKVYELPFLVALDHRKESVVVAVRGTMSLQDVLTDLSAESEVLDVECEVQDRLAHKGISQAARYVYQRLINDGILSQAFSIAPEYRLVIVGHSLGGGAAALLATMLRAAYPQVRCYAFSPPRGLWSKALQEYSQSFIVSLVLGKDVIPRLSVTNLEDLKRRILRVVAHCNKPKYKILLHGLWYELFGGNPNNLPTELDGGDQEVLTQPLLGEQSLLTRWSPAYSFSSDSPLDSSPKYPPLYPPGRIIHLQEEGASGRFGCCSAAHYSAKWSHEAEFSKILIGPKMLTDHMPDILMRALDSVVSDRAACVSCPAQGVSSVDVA
Rtt109 Vps75: C. albicans Rtt109 histone acetyltransferase inhibition; purified Rtt109/Vps75, ThioGlo CoA-SH fluorescence, 4 h; inhibition, % at 34.9 µM; 330,000 tested, 0.16% active;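 active = inhibition of at least 50% in every replicate; inconclusive = best replicate reaches 50% inhibition but some replicates fall short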
HGIII-sPLA2 inh: Inhibits HGIII-sPLA2 liposome hydrolysis, primary screen; QFRET BODIPY PC-A2 liposome hydrolysis, fluorescence; inhibition, % at 12.2 µM; 370,000 tested, 0.56% active; Q9NZ20;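 active = inhibition above mean plus 3 SD of compounds lying within the high and low control bounds, cut at about 19% in these data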;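 note: 0% = median of test compound wells and 100% = no enzyme DMSO wells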
Myeloid diff MLP: compounds promoting myeloid differentiation. ER-HoxA9 myeloid progenitors, lysozyme-GFP differentiation, flow cytometry. calls only at 10 µM. 360,000 tested, 1% active. AID 624256;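 active = normalized GFP-positive differentiation at or above the plate's own cutoff, the solvent-only control mean plus 3 SD; inconclusive = no clear call, values can overlap the other calls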;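 note: cells exposed to compound for four days before flow analysis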
ABHD5 PLIN5 PPI: ABHD5-PLIN5 protein interaction inhibition; Q00G26+Q8WTS1; Split G. princeps luciferase complementation, luminescence, 4 h; inhibition, % at 4 µM; 360,000 tested, 0.78% active; AID 602281;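 active = inhibition above the mean inhibition across every tested compound plus 3 SD, cut at about 22% in these data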;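 note: 0% = DMSO only wells and the 100% control is not disclosed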
Cardio protect: myocardial damage modulation in H9c2 cells | protection from H2O2 cell death, % at 20 µM | AID 588492 | 360,000 tested, 0.63% active | H9c2 cardiomyocytes, H2O2 injury protection, ATPLite, 2 h;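 active = compounds giving at least 50% protection of heart cells from peroxide-induced death in the single-dose screen, raw or plate-pattern-corrected value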;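 note: 0% = DMSO wells with peroxide and 100% = DMSO wells without peroxide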
ABHD5 PLIN5 conf: confirmation of human ABHD5-PLIN5 interaction inhibitors; shares compounds with ABHD5 PLIN5 PPI; biochemical ABHD5-PLIN5 interaction, luminescence; inhibition, % at 4 µM; 2,200 tested, 67% active; AID 651612; in the data active = inhibition above about 23%;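 note: 0% = DMSO vehicle wells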
HNF4 counter: HNF4 split-luciferase signal hit, counter-screen. shares compounds with ABHD5 PLIN5 PPI. HNF4 dimerization, luminescence, biochemical. inhibition, % at 4 µM. 2,200 tested, 77% active;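 active = mean inhibition across replicate wells exceeding the computed hit threshold, cut at about 13% in these data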;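 note: light from luciferase halves that rejoin when HNF4 fusion proteins dimerize; 0% = DMSO only wells and the 100% control is not given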
The depositor's hits bear a star; i = inactive; u = inconclusive; x = no result given; + = active, no number.

SMILES	DAGLB inh	Rtt109 Vps75	HGIII-sPLA2 inh	Myeloid diff MLP	ABHD5 PLIN5 PPI	Cardio protect	ABHD5 PLIN5 conf	HNF4 counter
Cc1cccc(NC(=O)CN2C(=O)N/C(=C/c3ccc(C)o3)C2=O)c1	2.9	-3.2	-19.3	i	61.2*	-5.3	35.2*	98.7*
Cc1ccc(-c2csc(NC(=O)C[n+]3cc(-c4ccc(C)cc4)n4c3CCC4)n2)cc1	-0.2	14.0	-7.4	i	24.9*	-8.1	9.8	2.6
C#CCOCCOCCOCCNc1nc(N2CCN(C(=O)Cn3cc(CCO)nn3)CC2)nc(N2CCN(C(=O)[C@H](C)n3cc(CCCN=C(N)N)nn3)CC2)n1	-1.8	7.8	-0.7	i	-1.5	0.5	x	x
CC(Oc1ccc(Br)cc1)C(=O)N1CCC(C(N)=O)CC1 (stereo unspecified)	-0.4	5.3	4.8	i	45.0*	-3.0	9.7	6.6
COc1cc(/C=C/C(=O)O)cc(S(=O)(=O)NCc2ccco2)c1OC	-2.0	1.2	-3.3	i	5.3	-5.3	x	x
CSc1ccc(CN2C(=O)C(F)(F)Oc3c(C(C)=O)cccc32)cc1	x	x	x	i	6.4	-7.9	x	x
CCN=c1scc(-c2cccs2)n1/N=C/c1cc(OC)ccc1O	-3.5	10.2	9.7	i	1.2	-17.8	x	x
Cc1cc(C(=O)N/N=C/c2cc(Cl)cc([N+](=O)[O-])c2O)c2ccccc2n1	16.0	14.7	-2.9	i	2.8	26.7	x	x
N#C/C(=C/c1ccc(N2CCCCCC2)o1)c1ccc(Cl)cc1	5.2	24.3	x	u	77.5*	-12.7	81.9*	111.1*
CCNC(=O)C1(C)CCN(C(=O)c2cccnc2SC)C1 (stereo unspecified)	x	x	6.9	i	-0.1	1.0	x	x
CC(C)C(c1nnnn1Cc1ccc(F)cc1)N1CCN(C2CCCC2)CC1 (stereo unspecified)	-0.6	-10.4	1.9	i	5.7	2.0	x	x
COc1ccc(/C=C/C(=O)c2c(O)ccc3c(C)cc(=O)oc23)cc1	1.3	-1.5	-7.5	i	46.9*	12.8	64.6*	55.2*
O=C1NC2(CCc3ccccc32)C(=O)N1CCOc1ccc(Cl)cc1 (stereo unspecified)	0.2	1.6	-7.5	i	-2.2	1.1	x	x
CCCCCCCCSC1=CC(=O)C(OC)=C(OC)C1=O	-8.2	x	5.7	x	64.9*	-26.7	100.0*	104.1*
CCN1CCCC1CNC(=O)CCc1nnc(CCC2CCCCC2)o1 (stereo unspecified)	2.4	10.3	-3.5	i	2.5	-3.1	x	x
Cc1cccc(NC(=O)c2ccc3c(c2)OCCO3)c1	0.5	-0.6	8.6	i	-6.2	-21.3	x	x
O=C(O)c1cccc(-c2ccc3c(c2)OCO3)c1	-1.3	2.6	2.5	i	88.3*	4.2	2.5	3.5
Cc1ccc(SC(CC(=O)c2ccc(F)cc2)C(=O)O)cc1 (stereo unspecified)	2.3	14.3	11.1	i	84.4*	9.6	24.3*	70.3*
Cc1ccc(-c2nc3cnccn3c2Nc2ccccc2)o1	-2.0	-2.4	-4.9	i	24.9*	-33.8	39.4*	84.0*
CC1=CC(C)(C)Nc2ccc(OC(=O)CCN3C(=O)c4ccccc4C3=O)cc21	1.1	6.5	9.1	u	75.0*	-16.1	85.6*	90.3*
Cc1ccc(Nc2nc(CSc3nnc(-c4ccccc4C)n3C)cs2)cc1	-1.5	-0.2	3.9	i	-2.3	-12.1	x	x
O=C(Oc1ccccc1/C=C\C(=O)c1cc2ccccc2o1)c1cccc(F)c1	0.5	3.8	9.7	u	32.4*	-10.7	98.8*	94.6*
Cc1ccc(S(=O)(=O)N2CCN(C(=O)C(C)Cn3nc(C)c(C)c3C)CC2)cc1C (stereo unspecified)	-2.9	4.2	-9.6	i	-5.0	2.7	x	x
O=CC1=C(c2ccccc2)Oc2ccccc2O1	1.5	7.0	-6.0	i	30.0*	-17.9	72.9*	31.0*
CC1=C(C(=O)OCC2CCCO2)C(c2coc3ccccc3c2=O)C2=C(CC(C)(C)CC2=O)N1 (stereo unspecified)	1.8	-15.7	-1.3	i	4.9	-0.4	x	x
SMILES	DAGLB inh	Rtt109 Vps75	HGIII-sPLA2 inh	Myeloid diff MLP	ABHD5 PLIN5 PPI	Cardio protect	ABHD5 PLIN5 conf	HNF4 counter
COCCN(Cc1cccs1)S(=O)(=O)c1ccc(-c2ccc(=O)[nH]n2)s1	1.5	-13.6	-5.9	u	4.6	5.9	x	x
CC(=O)Nc1ccc(-c2ccnc3c2CC(C(=O)Nc2ccc4c(c2)OCO4)O3)cc1 (stereo unspecified)	x	x	2.1	u	1.9	25.3	x	x
O=C(NNC(=S)Nc1ccccc1Cl)c1ccccc1	1.0	12.4	4.3	i	-3.3	-6.3	x	x
NNC(=S)Nc1cc(S(=O)(=O)N2CCOCC2)ccc1N1CCOCC1	-2.5	1.2	-4.5	i	-3.3	9.3	x	x
COc1ccc2[nH]c(=O)c(C(c3nnnn3C(C)(C)C)N(Cc3ccco3)CC3CCCO3)cc2c1 (stereo unspecified)	3.2	-6.3	-4.3	i	24.4*	5.5	28.3*	71.9*
O=C(CCC(=O)N1CCSc2ccccc21)NCc1cccc(Cl)c1	-6.7	-1.9	13.6	i	-10.1	4.7	x	x
c1cn2c(-c3ccoc3)cncc2n1	x	x	4.8	i	23.1*	-0.1	34.0*	35.4*
O=C(NCc1ccccc1)c1nc(S(=O)(=O)Cc2ccccc2)ncc1Cl	3.3	u	3.7	u	51.1*	-13.4	88.6*	105.5*
Cc1nc2ncccn2c1-c1csc(Nc2ccccc2)n1	0.3	14.4	11.2	i	-12.4	-13.3	x	x
C=CCn1c(SCC(C)=O)nc2scc(-c3ccc(C)o3)c2c1=O	-3.2	2.4	-14.8	i	16.5	2.4	x	x
O=C(NCCc1ccc(Cl)cc1)c1ccc2nc[nH]c2c1	-0.7	-9.7	-9.4	i	0.6	-4.3	x	x
O=C(/C=C/c1c(F)cccc1Cl)c1ccc(O)cc1	-8.0	-0.2	-23.1	i	38.6*	-15.1	45.6*	47.5*
CC(O)CNC1c2ccccc2CC1O (stereo unspecified)	0.4	1.2	-1.9	i	8.8	4.8	x	x
Cc1ccc(/C=[N+](\[O-])c2ccccc2C)o1	0.8	-3.8	6.0	i	23.1*	-4.4	2.4	10.7
CCCCC1Cc2[nH][nH]c(=O)c2C(c2ccc(Cl)cc2)O1 (stereo unspecified)	x	x	-44.2	i	28.1*	x	5.6	25.2*
COc1ccc(C(=O)N(C)CCOc2ccc(Cl)cc2)cc1S(=O)(=O)N1CCCC1	-0.8	x	-4.7	i	0.4	-3.8	x	x
O=[S@]1Oc2ccccc2-c2ccccc21	-14.6	-1.0	1.8	i	24.5*	10.0	83.4*	98.8*
O=C(O)c1[nH]c2ccccc2c1C(c1ccccc1)c1c(C(=O)O)[nH]c2ccccc12	16.1	13.2	-126.8	i	-4.5	3.2	x	x

Assay outcomes: PubChem, several laboratories
